FBW7 activator = human FBW7 E3 ligase activation, primary screen; Q969H0; AlphaScreen FBW7–phospho-cyclin E peptide binding, activator screen; normalized activity (activation), % at 26.1 µM; actives 0.13% (n = 650,000); in the data active = normalized activity above about 1.9%;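 also: purified mutant Fbw7 with reduced substrate affinity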
MITF primary = blocks human microphthalmia-associated transcription factor; AlphaScreen MITF homodimerization, bead proximity signal; inhibition, % at 2.6 µM; actives 0.91% (n = 650,000); in the data active = inhibition above about 50%
Target sequence (O75030 whole entry, looked up): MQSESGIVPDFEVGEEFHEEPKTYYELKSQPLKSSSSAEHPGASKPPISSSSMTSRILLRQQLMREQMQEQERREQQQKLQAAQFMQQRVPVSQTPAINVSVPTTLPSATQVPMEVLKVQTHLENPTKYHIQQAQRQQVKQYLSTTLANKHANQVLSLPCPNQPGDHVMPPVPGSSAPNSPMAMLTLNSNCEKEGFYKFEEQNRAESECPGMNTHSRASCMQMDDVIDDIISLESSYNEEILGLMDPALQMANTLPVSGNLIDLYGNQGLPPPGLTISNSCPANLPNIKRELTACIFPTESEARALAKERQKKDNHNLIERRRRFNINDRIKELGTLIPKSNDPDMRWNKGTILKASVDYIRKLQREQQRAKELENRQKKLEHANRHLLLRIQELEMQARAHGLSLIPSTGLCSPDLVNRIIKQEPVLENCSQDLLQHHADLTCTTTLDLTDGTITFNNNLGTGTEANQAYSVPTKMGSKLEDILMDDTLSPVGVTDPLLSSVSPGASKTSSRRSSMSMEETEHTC
TEAD-YAP block = TEAD-YAP interaction inhibition; HEK-TIYL cells, TEAD-Gal4/YAP UAS-luciferase luminescence; inhibition, % at 9.12 µM; actives 1.4% (n = 640,000); AID 1259422; in the data active = inhibition above about 32%
GPR151 activ = activates the human receptor GPR151 | Q8TDV0 | PathHunter beta-arrestin GPR151 cells, luminescence | activation, % at 11.2 µM | actives 1% (n = 650,000) | AID 1508602; in the data active = activation above about 4.9%
MITF confirm = human MITF inhibition, confirmation; shares compounds with MITF primary; AlphaScreen MITF homodimerization, biotin/His-MITF beads; inhibition, % at 2.6 µM; actives 16% (n = 4,700); AID 1259372;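 active = inhibition above a cutoff derived from the DMSO control wells, cut at about 28% in these data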;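 also: inhibitors lower the bead chemiluminescence by keeping MITF from dimerizing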
AS interf DR = optically interferes with AlphaScreen signal in dose response | IC50, µM | shares compounds with MITF primary | AlphaScreen optical interference counterscreen, cell-free | actives 6% (n = 480) | AID 1259373; call rule not given here
AlphaScreen intf2 = optically interferes with AlphaScreen signal | inhibition, % at 2.6 µM | shares compounds with MITF primary | actives 7.6% (n = 4,700) | LysRS AlphaScreen counterscreen, signal interference, triplicate;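 active = inhibition above a cutoff derived from the DMSO control wells, cut at about 30% in these data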
Of the large screens only hits and unclear results are named; the others gave an inactive call (follow-up assays come after a bar, where shown). Hits are enriched below; roughly 3.4% of the tested compounds scored in any of these assays.

N#Cc1c(-c2ccc3c(c2)OCO3)nc(N2CCCCC2)[nH]c1=O	MITF primary 80 | MITF confirm 78 | AS interf DR inactive | AlphaScreen intf2 inactive
CC(=O)Nc1cccc(NC(=S)Nc2ccc(S(N)(=O)=O)cc2)c1	none
COCC(=O)NC1CCN(C(=S)Nc2ccccc2)CC1	none
O=S(=O)(c1ccc(S(=O)(=O)N2CCC3(CC2)OCCO3)cc1)N1CCCC1	none
O=c1[nH]c(/C=C/c2ccco2)nc(O)c1[N+](=O)[O-]	MITF primary 83 | MITF confirm 67 | AS interf DR inactive | AlphaScreen intf2 inactive
CN(C)c1cc(NC(=O)CNC(C)(C)C)c(O)c2c1C[C@H]1C[C@H]3[C@@H](N(C)C)C(=O)C(C(N)=O)=C(O)[C@@]3(O)C(=O)C1=C2O	MITF primary 78 | MITF confirm 60 | AS interf DR inactive | AlphaScreen intf2 inactive
NC(=S)N/N=C/c1ccccc1OC(=O)c1cc([N+](=O)[O-])cc([N+](=O)[O-])c1	MITF primary 59 | MITF confirm 30 | AlphaScreen intf2 53
CC(=O)c1ccc(NC(=O)CSc2nnc(-c3ccncc3)n2CCCN(C)C)cc1	MITF primary 71 | MITF confirm inactive | AlphaScreen intf2 inactive
Cc1cc(CSC(=N)N)c(O)c(C)n1	MITF primary 64.7 | MITF confirm 82.3 | AS interf DR inactive | AlphaScreen intf2 inactive
COc1ccc(-c2nc3s/c(=C\c4ccccc4F)c(=O)n3n2)cc1	none
Cc1ccc(Nc2nc(-c3ccccc3)[n+](CS(=O)(=O)c3ccccc3)s2)cc1	none
Cc1nc(NCc2cccnc2)c2c(C)c(C)sc2n1	none
CCCCc1nc2ccccc2c(NC(=O)CN2CCN(C(=O)c3ccccc3)CC2)c1CCC	MITF primary 62.4 | MITF confirm inactive | AlphaScreen intf2 inactive
FC(F)(F)c1ccc(CN2CCSCC2)cc1	MITF primary 58 | MITF confirm inactive | AlphaScreen intf2 inactive
CCC(=O)c1ccccc1OCCCCN1CCN(CC)CC1	MITF primary 60 | MITF confirm inactive | AlphaScreen intf2 inactive
O=C(CNCc1ccccn1)NCc1ccc(Cl)cc1	MITF primary 74.0 | MITF confirm 31.4 | AlphaScreen intf2 100.3
O=C(/C=C\Nc1ccccc1[N+](=O)[O-])c1ccc(F)cc1	TEAD-YAP block 43
Cc1ccc(CSc2nnc(-c3ccncc3)n2CCCN(C)C)cc1	MITF primary 72 | MITF confirm inactive | AlphaScreen intf2 inactive
O=C(COc1ccc(F)cc1)N/N=C/c1cccc2cccnc12	MITF primary 59 | MITF confirm 28 | AlphaScreen intf2 86
O=[N+]([O-])c1ccccc1OCCOCCOc1cccc2cccnc12	MITF primary 68.5 | MITF confirm inactive | AlphaScreen intf2 inactive
Cn1c(-c2ccc(Cl)cc2)cnc1NCc1ccc(C#N)cc1	MITF primary 54 | MITF confirm inactive | AlphaScreen intf2 inactive
CC(=O)Nc1ccc(NC(=O)C(C)Oc2cccc(C)c2)cc1 (configuration not stated)	none
Cc1nc(N2CCC(C(=O)O)CC2)c2oc3ccccc3c2n1	none
Clc1ccccc1CN1CCN(Cc2ccco2)CC1	MITF primary 69.3 | MITF confirm inactive | AlphaScreen intf2 inactive
O=C(NCCN1CCOCC1)c1ccnc(-n2ncc3cc(Nc4ccccc4Cl)ccc32)c1	none
Cc1ccc(CN2CCNC(=O)C2CC(=O)N2CCCN(Cc3cccs3)CC2)o1 (configuration not stated)	none
CCOC(=O)CSc1nc2c(c(=O)n1C)C1(CCCCC1)Cc1ccccc1-2	none
N#Cc1ccc(Cn2c3ccccc3c3nc4ccccc4nc32)cc1	none
CN1C=CC(=C2C(=O)c3ccccc3C2=O)C=C1	none
Cc1ccccc1OCCNCCNC(=S)S	none
N#Cc1ccc(NN2C(=O)c3ccccc3C2=O)c([N+](=O)[O-])c1	none
Cc1cccc(CN2CCN(Cc3ccccc3C(F)(F)F)CC2)c1	MITF primary 76 | MITF confirm inactive | AlphaScreen intf2 inactive
COCCCNC(=O)c1cc2c(=O)n3cccc(C)c3nc2n(Cc2ccccc2)c1=N	none
Cc1cc(Cl)c(OCCCn2cncn2)c(Br)c1	none
O=C(CN1CCSCC1)N/N=C/c1ccc([N+](=O)[O-])cc1	none
COc1cc(/C=N/NC(=O)Cc2csc(N3CCOCC3)n2)cc(OC)c1O	none
CCOC(=O)C1CCN(Cc2nc3ccc(Cl)cc3n2CCO)CC1	MITF primary 72 | MITF confirm inactive | AlphaScreen intf2 inactive
O=C1NC2(CCN(Cc3ccc(F)c(F)c3)CC2)Nc2ccc(Cl)cc21	none
O=C(CN1CCCCC1)Nc1c2c(nc3ccccc13)CCCC2	MITF primary 66 | MITF confirm inactive | AlphaScreen intf2 inactive
COc1ccc(C(=O)COC(=O)CNS(=O)(=O)/C=C/c2ccccc2)cc1OC	none
O=C(Cc1cn(-c2ccc(Cl)nn2)c2ccccc12)NCc1ccccc1	MITF primary 71.6 | MITF confirm inactive | AlphaScreen intf2 inactive
Cc1cccc(C)c1OCCOCCN1CCN(C)CC1	MITF primary 64.0 | MITF confirm inactive | AlphaScreen intf2 inactive
CC(NC(=O)c1cccc(Br)c1)C1CCCO1 (configuration not stated)	none
CCOC(=O)c1c(NC(=O)CN2CCN(CC)CC2)sc2c1CCC2	MITF primary 80 | MITF confirm inactive | AlphaScreen intf2 inactive
C=CCN=Cc1c(NCC=C)nc2ccc(C)cn2c1=O	none
CCOC(=O)C1CCCN(CCc2ccccc2)C1 (configuration not stated)	MITF primary 59 | MITF confirm inactive | AlphaScreen intf2 inactive
O=C(/C=C/c1ccco1)NCC(=O)N/N=C/c1ccc(C(=O)O)cc1	MITF primary 51 | MITF confirm 45 | AS interf DR inactive | AlphaScreen intf2 inactive
C=CCN1C(=Nc2cccnc2)SCC1(O)c1ccc(C)cc1 (configuration not stated)	none
COc1cc(N2CCN(S(=O)(=O)c3cccs3)CC2)nc(OC)n1	none
COc1ccc(-c2nc(Nc3ccc(Oc4ccccc4)cc3)c3ncn(Cc4ccc(C(F)(F)F)cc4)c3n2)cn1	none
